ChEMBL document CHEMBL3988442, “University of Dundee, Small-Polar-MMV Screening Library” (2021)
For some assays here: Results with a measured potency or affinity are listed apart.

Tests used:
Design in all cases: scale not given: direction of the effect not stated beside the values
[1] = target: Protein translocase subunit SecA (Escherichia coli (strain K12)) (UniProt P10408); test: Assay to Identify E. coli SecA ATPase Inhibitors; format: functional; settings: 30 µM
[2] = target: T1, Ubiquitin-activating enzyme e1, putative (Leishmania donovani (strain BPK282A1)) (UniProt E9BSI1); test: Leishmania donovani Ubiquitin Activating Enzyme (LdE1); format: functional; settings: 30 µM
T1 sequence (whole entry): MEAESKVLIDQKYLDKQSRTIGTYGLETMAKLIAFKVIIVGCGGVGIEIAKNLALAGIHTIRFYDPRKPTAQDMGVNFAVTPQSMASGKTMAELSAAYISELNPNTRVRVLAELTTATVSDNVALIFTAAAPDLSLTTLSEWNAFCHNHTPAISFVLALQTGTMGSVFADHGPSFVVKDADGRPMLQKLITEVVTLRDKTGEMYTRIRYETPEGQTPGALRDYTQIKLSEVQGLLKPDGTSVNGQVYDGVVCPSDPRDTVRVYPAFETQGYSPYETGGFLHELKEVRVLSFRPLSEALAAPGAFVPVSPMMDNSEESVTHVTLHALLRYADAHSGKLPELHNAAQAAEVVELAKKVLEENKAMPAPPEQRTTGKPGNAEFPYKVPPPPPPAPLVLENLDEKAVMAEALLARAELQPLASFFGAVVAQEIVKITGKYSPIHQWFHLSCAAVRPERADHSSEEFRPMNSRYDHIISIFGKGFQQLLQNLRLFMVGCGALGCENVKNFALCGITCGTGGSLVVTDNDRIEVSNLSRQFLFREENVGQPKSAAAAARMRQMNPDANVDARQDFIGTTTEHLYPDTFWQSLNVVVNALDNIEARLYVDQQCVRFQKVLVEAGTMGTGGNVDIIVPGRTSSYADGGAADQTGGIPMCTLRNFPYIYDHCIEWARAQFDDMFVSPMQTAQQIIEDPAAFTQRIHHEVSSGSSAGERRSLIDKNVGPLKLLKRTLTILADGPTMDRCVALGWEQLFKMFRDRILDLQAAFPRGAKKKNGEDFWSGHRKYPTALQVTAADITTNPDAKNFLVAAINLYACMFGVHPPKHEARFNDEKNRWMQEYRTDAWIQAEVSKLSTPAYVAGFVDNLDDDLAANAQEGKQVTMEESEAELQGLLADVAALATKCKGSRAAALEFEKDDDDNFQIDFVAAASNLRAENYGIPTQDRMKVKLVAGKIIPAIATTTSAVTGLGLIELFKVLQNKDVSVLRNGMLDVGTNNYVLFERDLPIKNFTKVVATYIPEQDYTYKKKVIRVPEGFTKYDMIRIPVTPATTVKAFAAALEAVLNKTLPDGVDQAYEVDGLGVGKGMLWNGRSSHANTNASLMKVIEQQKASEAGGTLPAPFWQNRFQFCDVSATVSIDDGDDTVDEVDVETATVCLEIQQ

[3] = target: AMP-activated protein kinase, AMPK (Homo sapiens) (UniProt P54646+O43741+P54619+Q9UGJ0+Q9Y478+Q13131+Q9UGI9); test: AMP-dependent Kinase enzyme assay. An in vitro enzyme assay that detects ADP turnover that is directly proportional to AMPK activity. This uses naive AMPK that is activated during the assay with MK-8722; format: functional; settings: 30 µM
[4] = target: Sialic acid-binding Ig-like lectin 9 (Homo sapiens) (UniProt Q9Y336); test: Hs-Siglec9 ALPHAscreen SOP 20170721; settings: 10 µM
Trypanosoma cruzi = test: Trypanosoma cruzi phosphomannomutase and mannose-1-phosphate guanylyltransferase assay; format: functional; settings: 10 µM
[5] = target: T2, Arginase-2, mitochondrial (Homo sapiens) (UniProt P78540); test: in vitro enzyme assay to detect the production of urea directly proportional to the activity of Arginase II; format: functional; settings: 33.3 µM; further: in the data most compounds retested in dose-response had high values
T2 sequence (whole entry): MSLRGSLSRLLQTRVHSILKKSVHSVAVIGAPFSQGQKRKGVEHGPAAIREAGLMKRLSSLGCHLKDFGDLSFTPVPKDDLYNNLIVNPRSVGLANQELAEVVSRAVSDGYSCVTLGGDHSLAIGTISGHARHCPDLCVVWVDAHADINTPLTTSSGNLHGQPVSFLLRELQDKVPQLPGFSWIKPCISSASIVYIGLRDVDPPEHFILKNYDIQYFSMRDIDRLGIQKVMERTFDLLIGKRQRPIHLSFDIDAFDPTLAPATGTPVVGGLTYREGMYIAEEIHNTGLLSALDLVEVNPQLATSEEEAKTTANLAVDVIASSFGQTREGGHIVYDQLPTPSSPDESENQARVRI

[6] = target: T3, Proteasome subunit beta (Trypanosoma cruzi) (UniProt O96673); test: Trypanosoma cruzi proteasome chymotrypsin-like activity (TcProtChymo) assay.; further: in the data most compounds retested in dose-response had high values; format: functional; settings: 9.37 µM
T3 sequence (whole entry): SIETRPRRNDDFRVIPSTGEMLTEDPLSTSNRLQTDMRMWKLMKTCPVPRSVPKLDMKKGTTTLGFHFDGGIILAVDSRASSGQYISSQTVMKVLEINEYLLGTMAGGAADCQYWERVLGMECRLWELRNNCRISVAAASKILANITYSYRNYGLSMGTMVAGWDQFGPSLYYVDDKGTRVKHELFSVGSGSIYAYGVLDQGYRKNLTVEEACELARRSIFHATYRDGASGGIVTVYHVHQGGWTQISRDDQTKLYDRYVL

Homo sapiens = species on record: Homo sapiens; test: To identify inhibition of the IFN signalling (Jak-Stat) pathway via expression of an eGFP reporter gene under the control of an IFN-stimulated response element (ISRE) containing MxA promoter.; format: functional; settings: 30 µM
[7] = target: T4, Tyrosyl-tRNA synthetase, putative (Trypanosoma cruzi (strain CL Brener)) (UniProt Q4DSP6); test: Trypanosoma cruzi tyrosyl tRNA synthetase (TcYRS) _High Tyrosine SOP; format: functional; settings: 30 µM; further: in the data most compounds retested in dose-response had high values
T4 sequence (whole entry): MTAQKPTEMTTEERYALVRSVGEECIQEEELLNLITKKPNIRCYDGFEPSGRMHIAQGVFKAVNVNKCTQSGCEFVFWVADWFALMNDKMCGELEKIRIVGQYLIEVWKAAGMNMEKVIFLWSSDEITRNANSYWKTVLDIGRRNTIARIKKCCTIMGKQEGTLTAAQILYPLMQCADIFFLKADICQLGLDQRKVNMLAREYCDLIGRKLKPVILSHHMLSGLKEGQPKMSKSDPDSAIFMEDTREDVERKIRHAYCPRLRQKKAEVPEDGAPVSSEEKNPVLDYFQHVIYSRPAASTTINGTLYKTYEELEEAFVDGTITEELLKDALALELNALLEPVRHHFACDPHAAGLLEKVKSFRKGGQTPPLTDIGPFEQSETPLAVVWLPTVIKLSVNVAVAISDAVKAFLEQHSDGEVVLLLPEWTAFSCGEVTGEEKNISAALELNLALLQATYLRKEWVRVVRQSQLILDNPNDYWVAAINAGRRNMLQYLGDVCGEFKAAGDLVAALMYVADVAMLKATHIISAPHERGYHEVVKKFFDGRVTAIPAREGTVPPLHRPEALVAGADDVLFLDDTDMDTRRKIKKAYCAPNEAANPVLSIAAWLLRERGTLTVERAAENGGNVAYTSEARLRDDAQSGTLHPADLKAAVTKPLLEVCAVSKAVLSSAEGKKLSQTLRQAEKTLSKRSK

[8] = target: T4, Tyrosyl-tRNA synthetase, putative (Trypanosoma cruzi (strain CL Brener)); test: Trypanosoma cruzi tyrosyl tRNA synthetase (TcYRS) SOP; format: functional; settings: 30 µM
[9] = target: Chromo domain-containing protein 1 (Saccharomyces cerevisiae (strain ATCC 204508 / S288c) (Baker's yeast)) (UniProt P32657); test: ScCHD-1 Enzyme Inhibition Assay; format: functional; settings: 30 µM; further: in the data most compounds retested in dose-response had high values
Chain of Chromo domain-containing protein 1 (Saccharomyces cerevisiae (strain ATCC 204508 / S288c) (Baker's yeast)) (P32657 whole entry, the tested form may be a part): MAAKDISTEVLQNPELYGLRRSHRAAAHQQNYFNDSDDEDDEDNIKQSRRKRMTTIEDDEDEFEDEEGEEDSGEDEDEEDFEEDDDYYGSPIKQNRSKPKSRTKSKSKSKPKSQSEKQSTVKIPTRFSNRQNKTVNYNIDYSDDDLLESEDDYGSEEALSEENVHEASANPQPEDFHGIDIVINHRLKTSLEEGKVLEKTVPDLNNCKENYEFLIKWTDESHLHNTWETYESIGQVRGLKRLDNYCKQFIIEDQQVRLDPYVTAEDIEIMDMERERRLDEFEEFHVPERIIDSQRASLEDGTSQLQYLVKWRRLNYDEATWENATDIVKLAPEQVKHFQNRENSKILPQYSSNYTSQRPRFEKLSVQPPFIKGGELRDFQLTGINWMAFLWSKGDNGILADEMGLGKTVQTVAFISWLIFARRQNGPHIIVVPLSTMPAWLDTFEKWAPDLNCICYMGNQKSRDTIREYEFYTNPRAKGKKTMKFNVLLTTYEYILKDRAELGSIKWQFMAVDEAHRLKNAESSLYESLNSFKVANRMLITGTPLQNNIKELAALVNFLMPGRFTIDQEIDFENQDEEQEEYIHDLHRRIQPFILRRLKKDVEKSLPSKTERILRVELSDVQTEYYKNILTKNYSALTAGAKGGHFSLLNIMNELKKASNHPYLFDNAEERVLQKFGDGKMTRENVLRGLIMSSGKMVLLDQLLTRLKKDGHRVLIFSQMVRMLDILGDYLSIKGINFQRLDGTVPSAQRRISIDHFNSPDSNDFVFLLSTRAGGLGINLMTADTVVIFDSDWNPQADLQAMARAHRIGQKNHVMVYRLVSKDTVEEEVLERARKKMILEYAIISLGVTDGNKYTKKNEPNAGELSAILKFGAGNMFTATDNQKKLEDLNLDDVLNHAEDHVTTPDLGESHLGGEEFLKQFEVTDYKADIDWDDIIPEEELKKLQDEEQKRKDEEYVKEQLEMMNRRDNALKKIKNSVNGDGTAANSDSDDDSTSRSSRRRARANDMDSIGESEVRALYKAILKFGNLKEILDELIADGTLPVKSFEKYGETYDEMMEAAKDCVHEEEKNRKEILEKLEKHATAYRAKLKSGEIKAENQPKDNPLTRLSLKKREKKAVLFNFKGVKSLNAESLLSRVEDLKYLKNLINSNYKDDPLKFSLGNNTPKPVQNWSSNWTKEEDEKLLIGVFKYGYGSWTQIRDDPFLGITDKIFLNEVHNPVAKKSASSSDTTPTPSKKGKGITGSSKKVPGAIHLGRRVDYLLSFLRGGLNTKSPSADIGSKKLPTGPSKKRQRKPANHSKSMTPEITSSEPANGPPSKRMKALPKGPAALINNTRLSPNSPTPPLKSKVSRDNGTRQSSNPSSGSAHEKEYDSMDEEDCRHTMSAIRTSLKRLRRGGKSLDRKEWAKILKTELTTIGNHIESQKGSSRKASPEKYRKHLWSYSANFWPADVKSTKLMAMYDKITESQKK

Chain of Sialic acid-binding Ig-like lectin 9 (Homo sapiens) (Q9Y336 whole entry): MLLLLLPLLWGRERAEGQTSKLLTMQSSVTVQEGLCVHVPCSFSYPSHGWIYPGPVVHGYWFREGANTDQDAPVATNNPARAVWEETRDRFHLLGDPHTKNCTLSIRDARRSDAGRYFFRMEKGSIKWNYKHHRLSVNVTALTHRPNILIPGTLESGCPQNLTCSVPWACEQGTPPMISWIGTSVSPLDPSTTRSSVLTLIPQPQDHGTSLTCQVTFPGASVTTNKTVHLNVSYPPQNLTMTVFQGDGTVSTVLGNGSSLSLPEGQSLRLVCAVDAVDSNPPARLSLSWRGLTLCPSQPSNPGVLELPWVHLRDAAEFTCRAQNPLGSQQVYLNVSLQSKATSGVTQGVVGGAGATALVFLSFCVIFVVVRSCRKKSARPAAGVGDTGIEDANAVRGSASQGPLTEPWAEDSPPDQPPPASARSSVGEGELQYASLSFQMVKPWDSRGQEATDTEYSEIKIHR
Chain of Protein translocase subunit SecA (Escherichia coli (strain K12)) (P10408 whole entry): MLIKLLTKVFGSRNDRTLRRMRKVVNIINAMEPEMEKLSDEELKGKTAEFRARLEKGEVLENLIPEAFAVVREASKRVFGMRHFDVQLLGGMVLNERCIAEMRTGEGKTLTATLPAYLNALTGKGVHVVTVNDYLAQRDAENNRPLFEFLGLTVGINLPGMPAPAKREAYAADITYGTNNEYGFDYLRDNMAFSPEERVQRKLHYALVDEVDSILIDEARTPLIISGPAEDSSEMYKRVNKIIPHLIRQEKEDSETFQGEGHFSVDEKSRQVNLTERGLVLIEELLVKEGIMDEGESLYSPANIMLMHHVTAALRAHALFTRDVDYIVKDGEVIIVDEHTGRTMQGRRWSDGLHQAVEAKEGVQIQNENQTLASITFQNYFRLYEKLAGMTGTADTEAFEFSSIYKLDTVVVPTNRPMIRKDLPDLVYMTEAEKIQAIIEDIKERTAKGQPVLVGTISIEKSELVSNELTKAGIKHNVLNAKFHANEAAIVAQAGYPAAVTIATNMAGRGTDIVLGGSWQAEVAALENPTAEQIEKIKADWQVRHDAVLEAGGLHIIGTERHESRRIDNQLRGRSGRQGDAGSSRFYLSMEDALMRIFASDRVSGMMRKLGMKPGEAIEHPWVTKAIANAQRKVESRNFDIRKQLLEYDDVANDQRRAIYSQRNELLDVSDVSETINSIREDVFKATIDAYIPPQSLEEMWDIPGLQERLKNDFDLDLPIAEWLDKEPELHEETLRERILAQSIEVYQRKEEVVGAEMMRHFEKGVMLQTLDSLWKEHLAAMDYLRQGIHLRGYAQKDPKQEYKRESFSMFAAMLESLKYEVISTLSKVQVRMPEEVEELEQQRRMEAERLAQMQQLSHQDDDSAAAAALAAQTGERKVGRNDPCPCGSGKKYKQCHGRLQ

SMILES | Percent Effect [1] | Percent Effect [2] | Percent Effect [3] | Percent Effect [4] | Percent Effect (Trypanosoma cruzi) | Percent Effect [5] | Percent Effect [6] | Percent Effect (Homo sapiens) | Percent Effect [7] | Percent Effect [8] | Percent Effect [9]
Cc1ccc(N(CC(=O)c2ccc(Br)cc2)C2=NCCCCC2)cc1 | -1.45% | -55.3% | 5.34% | 3.76% | 5.55% | -11.8% | 11% | 17.9% | 4.25% | -2.6% | -1.8%
Cc1cnn(CC2CCCN2C(=O)c2cc(C)no2)c1 (configuration not stated) | -7.95% | 5.26% | -9.36% | 0.94% | -8.12% | 0.36% | -4.65% | 2.42% | -0.493% | -8.64% | 10.5%
CN(Cc1cccnc1)CC1CCCN1c1cccnn1 (configuration not stated) | 4.47% | 18.2% | -2.81% | -14.9% | -5.58% | 0.21% | 13.7% | 27.4% | 7.62% | 18.8% | -18.6%
CN(CCNC(=O)N1CCN(Cc2ccon2)CC1)c1ccccc1 | -4.87% | 5.33% | -2.4% | 0.269% | -5.75% | 2.6% | 12.2% | -1.26% | 3.83% | 3.7% | -4.99%
c1cnnc(N2CCCC(NCc3ccc(-n4ccnc4)cc3)C2)c1 (configuration not stated) | -1.81% | 2.6% | 5.74% | 12% | -0.49% | 1.9% | 8.33% | 3.55% | 0.952% | 0% | -13.3%
COc1ccc(OCCNCCn2cccn2)cc1 | 1.21% | 1.27% | -2.53% | 10.8% | -1.95% | 7.1% | 6.69% | 6.41% | -1.04% | 2.53% | -1.82%
CC(C)Cc1nc(OCC(=O)O)c(C#N)c2c1CCC2 | 1.44% | 9.33% | -5.52% | -3.77% | 1.57% | -2.29% | 9.24% | 3.54% | -1.06% | 2.56% | -8.05%
COCCN1C[C@@H]2CN(Cc3cccc(F)c3)CCC[C@]2(C(=O)O)C1 | -4.38% | 0% | 0.729% | -3.33% | -4.24% | 1.94% | 8.53% | 3.04% | -2.12% | -1.28% | -7.5%
CC(C(=O)NCc1ccnc(N2CCCC2)c1)n1cncn1 (configuration not stated) | -3.9% | 15.8% | -4.58% | -5.93% | -5.45% | 3.45% | 7.18% | 26.8% | 3.43% | 0% | -11.3%
COCC1c2nnn(CC3CC3)c2CCN1C(=O)c1ccnnc1 (configuration not stated) | -5.05% | 21.6% | -7.32% | 32.8% | 3.81% | 3.23% | 3.86% | -2.31% | 6.45% | 13.6% | -10.1%
O=C(NCCOc1ncc(Cl)cc1Cl)c1ccncc1F | -4.54% | 2.7% | 2.46% | -3.73% | 5.08% | -2.08% | 17.8% | 8.71% | 5.94% | 8.54% | -7.35%
O=C(NCCNc1cnccn1)N1CCN(Cc2cccnc2)CC1 | -5.13% | 8.86% | -3.44% | -10.1% | 3.38% | 1.5% | 15.1% | 10.6% | 7.29% | 20.2% | -33.3%
CC(C)(C)C(=O)Cn1nc(-c2ccccc2F)ccc1=O | -3.18% | 6.67% | 5.01% | 9.44% | 0.393% | -10% | 16.6% | 5.03% | 5.29% | 10.3% | -6.12%
CN1CCN(C(=O)c2nc3c(o2)CN(C(=O)c2cccnc2)C3)CC1 | -2.08% | 0% | -4.16% | 2.81% | -1.28% | -5.52% | 14% | 2.22% | 1.07% | 8.64% | 1.76%
COc1ncnc2c1CCN(c1cc(C(F)(F)F)ncn1)CC2 | -3.48% | 8% | 4.03% | -3.21% | -6.56% | -57.5% | 6.67% | 20.9% | -1.04% | 7.5% | -7.82%
Cc1ccc(C(=O)NC(CN2CCCC2=O)c2ccccc2)c(=O)[nH]1 (configuration not stated) | -4.18% | 21.9% | -6.93% | 17.4% | 5.88% | 29.6% | 9.23% | 2.33% | 5.38% | 15% | -5.93%
CN(C)c1ccc(C(=O)NCC2(O)CCOCC2)cc1 | -4.98% | 2.7% | -2.16% | 3.55% | 3.48% | 3.33% | 13.1% | -3.96% | 5.82% | 12.2% | -5.31%
c1ccc2c(N3CCCCC3Cn3cncn3)ncnc2c1 (configuration not stated) | -4.99% | 2.67% | -0.541% | 0.114% | -0.876% | 3.12% | 8.54% | 16.2% | 2.73% | 6.17% | -6.35%
CC(C)c1ccc(O)c(C(=O)N2CCN(Cc3cscn3)CC2)c1 | -1.48% | 16.2% | 0.162% | 10.1% | 5.85% | -6.1% | 4.85% | 26.8% | 5.94% | 18.3% | -3.11%
Cc1noc(C)c1C(=O)NCc1ccnc(OCC(F)(F)F)c1 | -3.23% | 26.3% | -1.27% | 0.107% | 7.52% | 0% | 11.2% | 10.2% | 7.35% | 9.76% | -11%
CC(C)[C@H](NC(=O)NC1CCS(=O)(=O)C1)C(=O)NCc1ccccc1Cl (some centres not stated) | -0.711% | -6.67% | 4.79% | 4.22% | -6.88% | -4.05% | 3.51% | -4.73% | -5.29% | -2.56% | 1.25%
CCc1nc(C)c(C(=O)N2C[C@H]3CC[C@@H]2CN(S(=O)(=O)N(C)C)C3)s1 | -5.92% | 2.67% | -0.605% | -2.09% | -8.28% | -2.08% | 15.9% | 21.2% | -0.546% | 3.7% | -4.98%
